The nature of test [1]: small molecules captured by biotinylated probe aFSTL3 – biochemical, small-molecule microarray, fluorescence 635/667, stem cell growth factor project, primary screen (AID 1064).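 Further: measures binding of the biotinylated anti-FSTL3 antibody to printed compounds.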 To be noted: higher = more signal.
Test [2] can be described thus: binders from COS7 lysate, DM2A8 probe, primary screen, torsin A project, cell lysate, small-molecule microarray, fluorescence 635/667 (AID 1065). As to conditions: higher = more signal, COS7 lysate expressing mutant human TOR1A.
A short description of test [3]: small molecules captured by biotinylated probe aFGF2 – biochemical, small-molecule microarray, fluorescence 635/667, stem cell growth factor project, primary screen (AID 1067).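 Further: measures binding of biotinylated aFGF2 protein to printed compounds on slides; z-score merges feature fluorescence and signal-to-noise across triplicate slides.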 As to conditions: higher = more signal.
Test [4] can be described thus: small molecules captured by biotinylated probe aFGF10 – biochemical, small-molecule microarray, fluorescence 635/667, stem cell growth factor project, primary screen (AID 1071).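 Further: score merges 667 nm spot intensity and signal to noise from triplicate slides.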 As to conditions: higher = more signal.
Test [5] deals with Neurogenic locus notch homolog protein 2 (Homo sapiens) (UniProt Q04721). Kind of test: small molecules binding Notch2 protein – biochemical, small-molecule microarray, 635 nm fluorescence, stem cell growth factors, primary screen (AID 1073). As to conditions: higher = more signal.
In test [6] the target is Pro-neuregulin-1, membrane-bound isoform (Homo sapiens) (UniProt Q02297). Nature of the test: small molecules binding neuregulin-1 protein – biochemical, small-molecule microarray, fluorescence 635/667, psychiatric disease protein project, primary screen (AID 1075).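 Further: score combines 667 nm spot fluorescence with signal to noise.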 To be noted: NRG1 binding, 635 nm fluorescence, higher = more signal.
For test [7], the system named is Neuregulin-1 EGF-like domain. Kind of test: small molecules binding NRG1 EGF domain – biochemical, small-molecule microarray, 635 nm fluorescence, primary screen (AID 1081).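 Further: binding of the protein to compounds printed on small-molecule microarray slides.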 As to conditions: higher = more signal.
Test [8] can be described thus: FRG1 expression reporter modulators in myotubes – cell-based, C2C12 myotubes, firefly/Renilla luciferase, luminescence, FRG1 inhibition for FSHD, primary screen (AID 1084). To be noted: FRG1 promoter luciferase, higher = more signal, called active from +8 up or from −8 down.
The nature of test [9]: small molecules captured by biotinylated probe aFST – biochemical, small-molecule microarray, fluorescence 635/667, stem cell growth factor project, primary screen (AID 1086).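 Further: score merges 667 nm fluorescence with signal-to-noise of each printed compound spot.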 To be noted: higher = more signal.
Test [10] is described as follows: binders of probe aHhip on microarray, primary screen, stem cell growth factor project, biochemical, small-molecule microarray, fluorescence 635/667 (AID 1087).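 Further: score merges spot fluorescence at 667nm with spot signal to noise ratio.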 To be noted: higher = more signal.
The subject of test [11] is PRMT1 (protein arginine N-methyltransferase 1). Kind of test: small molecules binding arginine methyltransferase PRMT1 – biochemical, small-molecule microarray, 635 nm fluorescence, primary screen (AID 1088).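 Further: binding of Prmt1 protein to compounds spotted on small-molecule microarray slides.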 To be noted: higher = more signal.
Test [12] in a line: growth effects on S. cerevisiae YJM789 – YJM789 clinical isolate, OD600, 24 h, basal, primary screen (AID 1089).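 Further: growth of clinical yeast isolate S. cerevisiae YJM 789 seeded 1000 cells per well; test concentration not given here.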 As to conditions: higher = more signal, called active from +8 up or from −8 down.
Test [13] in a line: S. pombe growth modifiers, basal conditions – strain 972, OD600, 24 h, no modulator, primary screen (AID 1090).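 Further: basal condition with compound alone and no growth modifier present; test concentration not given here.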 To be noted: S. pombe 972 growth, higher = more signal, called active from +8 up or from −8 down.
Test [14] can be described thus: budding yeast growth modifiers under rapamycin – strain BY4716, OD600, 96 h, primary screen (AID 1091). Further: test concentration not given here. As to conditions: S. cerevisiae BY4716 + rapamycin, higher = more signal, called active from +8 up or from −8 down.
Test [15] concerns the target Torsin-1A-interacting protein 2 (Homo sapiens) (UniProt Q8NFQ8). Nature of the test: small molecules binding lysate-expressed LULL1 – cell lysate, human LULL1 lysate, 635/667 nm fluorescence, primary screen (AID 1092).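 Further: probe is lysate of COS7 cells overexpressing human LULL1; score merges per-feature 667 nm fluorescence with signal-to-noise.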 As to conditions: small-molecule microarray, hLULL1 lysate binding, 635 nm fluorescence; higher = more signal.
Test [16] in a line: optical density change of DRC41 E. coli – strain DRC41, OD650, 24 h, E. coli filamentation project, primary screen (AID 1093).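 Further: MC1000 strain lacking acrAB efflux and sulA so SOS filamentation is blocked; test concentration not given here.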 As to conditions: E. coli DRC41 growth, higher = more signal, called active from +8 up or from −8 down.
The nature of test [17]: probe aLefty2 binding to arrayed compounds – biochemical, biotinylated probe, 635/667 nm fluorescence, primary screen (AID 1094).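 Further: score merges spot fluorescence near 667 nm with spot signal-to-noise ratio.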 As to conditions: small-molecule microarray, higher = more signal.
For test [18], the system named is Noggin (protein binding on small-molecule microarray). Kind of test: small molecules binding Noggin protein – biochemical, 635/667 nm fluorescence, primary screen (AID 1095).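 Further: score merges 667 nm feature fluorescence with signal to noise over triplicate slides.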 As to conditions: 635 nm fluorescence, higher = more signal.
In test [19] the target is Neurogenic locus notch homolog protein 3 (Homo sapiens) (UniProt Q9UM47). Kind of test: small molecules binding NOTCH3 protein – biochemical, 635/667 nm fluorescence, primary screen (AID 1096). As to conditions: small-molecule microarray, 635 nm fluorescence, higher = more signal.
A short description of test [20]: probe aEGFR binding to arrayed compounds – biochemical, biotinylated probe, 635/667 nm fluorescence, primary screen (AID 1097).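 Further: probe is a biotinylated anti-EGFR antibody binding compounds printed on slides; score combines fluorescence near 667 nm and signal to noise of each spot.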 As to conditions: small-molecule microarray, higher = more signal.

Consider 5 compounds from PubChem BioAssay.

Calls of active or inactive are those of the source.

Sequence of Neurogenic locus notch homolog protein 2 (Homo sapiens) (Q04721 whole entry, looked up, canonical isoform): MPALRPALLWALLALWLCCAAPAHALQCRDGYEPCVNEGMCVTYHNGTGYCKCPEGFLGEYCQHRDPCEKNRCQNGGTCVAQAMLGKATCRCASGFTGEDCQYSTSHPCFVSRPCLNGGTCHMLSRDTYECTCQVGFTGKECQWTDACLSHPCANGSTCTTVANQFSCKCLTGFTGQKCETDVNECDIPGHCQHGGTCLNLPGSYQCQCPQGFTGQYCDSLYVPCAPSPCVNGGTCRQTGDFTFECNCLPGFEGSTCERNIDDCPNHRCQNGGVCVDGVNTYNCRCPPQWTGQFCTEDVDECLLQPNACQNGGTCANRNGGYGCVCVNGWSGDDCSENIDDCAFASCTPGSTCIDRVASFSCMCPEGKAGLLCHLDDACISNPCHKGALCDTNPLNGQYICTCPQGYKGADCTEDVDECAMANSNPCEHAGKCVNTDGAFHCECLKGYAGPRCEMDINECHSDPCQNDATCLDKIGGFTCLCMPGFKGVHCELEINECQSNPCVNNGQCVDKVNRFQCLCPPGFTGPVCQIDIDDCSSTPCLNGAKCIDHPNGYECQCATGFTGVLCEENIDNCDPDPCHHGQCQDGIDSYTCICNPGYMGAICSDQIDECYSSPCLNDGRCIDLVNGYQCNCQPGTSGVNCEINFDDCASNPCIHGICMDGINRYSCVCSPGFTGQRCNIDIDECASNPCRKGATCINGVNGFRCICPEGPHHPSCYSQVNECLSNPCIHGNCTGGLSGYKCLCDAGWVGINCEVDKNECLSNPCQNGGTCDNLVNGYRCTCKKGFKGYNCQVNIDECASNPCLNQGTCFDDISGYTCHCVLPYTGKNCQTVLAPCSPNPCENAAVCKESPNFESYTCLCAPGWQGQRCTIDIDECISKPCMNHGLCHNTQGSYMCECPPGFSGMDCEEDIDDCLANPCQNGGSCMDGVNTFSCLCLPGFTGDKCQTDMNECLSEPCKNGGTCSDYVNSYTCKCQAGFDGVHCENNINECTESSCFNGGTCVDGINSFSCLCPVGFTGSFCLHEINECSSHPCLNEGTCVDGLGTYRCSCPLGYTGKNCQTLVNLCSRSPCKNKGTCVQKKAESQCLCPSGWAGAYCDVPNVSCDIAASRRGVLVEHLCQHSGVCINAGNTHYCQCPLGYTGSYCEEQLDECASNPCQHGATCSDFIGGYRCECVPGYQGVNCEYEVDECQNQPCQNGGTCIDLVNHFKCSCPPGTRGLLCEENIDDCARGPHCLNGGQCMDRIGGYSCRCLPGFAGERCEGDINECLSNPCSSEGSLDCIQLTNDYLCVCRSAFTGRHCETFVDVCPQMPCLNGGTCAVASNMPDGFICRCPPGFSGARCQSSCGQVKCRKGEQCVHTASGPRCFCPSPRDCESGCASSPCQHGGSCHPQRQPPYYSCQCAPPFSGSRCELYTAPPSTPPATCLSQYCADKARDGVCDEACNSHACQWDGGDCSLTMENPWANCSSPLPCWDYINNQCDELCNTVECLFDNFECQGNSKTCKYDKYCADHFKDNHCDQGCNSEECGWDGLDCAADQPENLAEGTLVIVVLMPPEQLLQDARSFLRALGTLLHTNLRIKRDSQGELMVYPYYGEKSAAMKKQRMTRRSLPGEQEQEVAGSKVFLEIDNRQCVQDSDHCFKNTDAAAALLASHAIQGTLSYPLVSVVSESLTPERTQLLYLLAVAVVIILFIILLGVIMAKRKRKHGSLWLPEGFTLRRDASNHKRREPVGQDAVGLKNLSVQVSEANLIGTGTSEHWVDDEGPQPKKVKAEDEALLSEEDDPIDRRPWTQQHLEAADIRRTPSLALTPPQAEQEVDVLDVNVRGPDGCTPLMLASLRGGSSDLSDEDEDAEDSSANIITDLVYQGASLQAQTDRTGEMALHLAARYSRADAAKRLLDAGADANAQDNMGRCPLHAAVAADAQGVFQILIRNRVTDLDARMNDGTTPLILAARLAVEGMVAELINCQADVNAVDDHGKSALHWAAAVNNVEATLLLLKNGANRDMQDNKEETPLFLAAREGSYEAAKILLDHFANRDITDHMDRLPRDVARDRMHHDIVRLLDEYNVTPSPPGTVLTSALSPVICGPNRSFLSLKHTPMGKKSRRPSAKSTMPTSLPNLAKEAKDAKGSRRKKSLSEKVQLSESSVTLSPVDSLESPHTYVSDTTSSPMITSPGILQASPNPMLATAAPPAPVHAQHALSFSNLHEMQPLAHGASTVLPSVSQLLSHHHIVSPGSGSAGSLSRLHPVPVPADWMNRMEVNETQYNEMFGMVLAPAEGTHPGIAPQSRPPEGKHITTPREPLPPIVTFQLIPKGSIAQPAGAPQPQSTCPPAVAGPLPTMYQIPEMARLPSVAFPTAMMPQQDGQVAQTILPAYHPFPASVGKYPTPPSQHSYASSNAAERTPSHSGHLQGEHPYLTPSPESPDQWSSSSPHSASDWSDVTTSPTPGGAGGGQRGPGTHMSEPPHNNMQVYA
Sequence of Pro-neuregulin-1, membrane-bound isoform (Homo sapiens) (Q02297 whole entry, looked up, the tested form may be a part, canonical isoform): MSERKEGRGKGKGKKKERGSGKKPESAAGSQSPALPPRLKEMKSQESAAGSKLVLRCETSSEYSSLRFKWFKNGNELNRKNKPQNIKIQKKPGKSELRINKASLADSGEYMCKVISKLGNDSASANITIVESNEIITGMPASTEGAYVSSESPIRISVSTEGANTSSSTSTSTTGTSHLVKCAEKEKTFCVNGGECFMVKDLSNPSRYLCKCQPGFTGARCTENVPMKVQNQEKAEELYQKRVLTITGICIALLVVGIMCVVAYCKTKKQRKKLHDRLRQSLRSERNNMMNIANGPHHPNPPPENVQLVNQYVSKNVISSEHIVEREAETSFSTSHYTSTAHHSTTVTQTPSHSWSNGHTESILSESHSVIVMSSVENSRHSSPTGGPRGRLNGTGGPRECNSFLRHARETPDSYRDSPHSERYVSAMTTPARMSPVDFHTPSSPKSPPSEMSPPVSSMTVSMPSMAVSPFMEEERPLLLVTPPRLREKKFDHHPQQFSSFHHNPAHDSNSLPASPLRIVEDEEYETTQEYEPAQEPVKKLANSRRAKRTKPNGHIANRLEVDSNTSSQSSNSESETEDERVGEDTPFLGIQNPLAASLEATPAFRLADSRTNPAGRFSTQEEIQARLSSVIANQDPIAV
Sequence of Torsin-1A-interacting protein 2 (Homo sapiens) (Q8NFQ8 whole entry, looked up): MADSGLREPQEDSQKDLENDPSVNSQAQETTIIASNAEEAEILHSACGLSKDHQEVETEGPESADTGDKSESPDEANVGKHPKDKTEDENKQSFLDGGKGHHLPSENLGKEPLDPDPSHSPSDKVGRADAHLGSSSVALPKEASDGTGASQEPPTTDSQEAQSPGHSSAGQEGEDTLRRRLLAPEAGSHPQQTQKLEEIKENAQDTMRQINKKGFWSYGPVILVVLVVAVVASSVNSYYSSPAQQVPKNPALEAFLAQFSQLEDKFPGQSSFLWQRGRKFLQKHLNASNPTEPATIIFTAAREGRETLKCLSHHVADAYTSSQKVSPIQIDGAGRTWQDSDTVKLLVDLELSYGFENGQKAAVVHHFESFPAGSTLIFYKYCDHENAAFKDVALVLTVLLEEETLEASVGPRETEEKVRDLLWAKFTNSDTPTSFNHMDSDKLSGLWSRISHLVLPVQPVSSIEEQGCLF

`O=C1C2C=CC(C(O)c3ccc(F)cc3)N(Nc3ccccc3)C2C(=O)N1c1ccccc1` (stereo not given): the composite z-score was 0.719 in [1]; 0.616 in [2]; 0.0332 in test [3]; 0.407 in test [4]; 0.314 in test [5]; 0.828 in [6]. The composite z-score in test [7] is 1.14; in [9], 0.593; in [10], 0.0053; in [11], 0.435; in test [15], 3.15; in [17], 0.388. Moreover, the composite z-score is -1.2 in [18], 0.246 in test [19] and -0.0111 in test [20]. The z-score in [8] is -1.65 (inactive); in test [12], 0.874 (inactive); in [13] it was 1.31 (inactive); in test [14], 1.59 (inactive); in [16], -0.754 (inactive).
Take `COC(=O)c1ccc(C(O)C2C=CC3C(=O)N(c4ccccc4)C(=O)C3N2Nc2ccc(C#N)cc2)o1` (stereo not given): the composite z-score in test [1] was determined as 0.042; in [2], 0.465; in test [3], 0.0394; in [4] it was 0.865; in test [5], 1.33; in test [6] it was 0.665. Besides, the composite z-score in [7] was 1.34; in test [9], 0.478; in test [10], -0.199; in test [11], 0.431; in test [15], 3.19; in [17], -0.0478. Besides, the values for the composite z-score in test [18], in test [19] and in test [20] were 0.284, 0.927 and -0.0446, respectively. Also, the z-score was 0.447 (inactive) in test [8]; -0.0337 (inactive) in test [12]; 0.328 (inactive) in test [13]; 0.989 (inactive) in test [14]; -1.07 (inactive) in test [16].
Turning to `COc1ccc(C#Cc2ccc3c(c2)[C@]2(C(=O)N3)[C@H](c3ccc(O)cc3)N3[C@H](c4ccccc4)[C@H](c4ccccc4)OC(=O)[C@H]3[C@@H]2C(=O)N2CCCCCCC2)cc1`, the composite z-score was 3.42 in test [1]; 0.524 in [2]; 0.858 in test [3]; 0.488 in test [4]; 1.39 in [5]; 1.01 in [6]. In addition, the composite z-score in test [7] stood at 1.25; in test [9] it was 3.25; in test [10], 0.0914; in test [11] it was 1.55; in test [15] it was 4.08; in test [17] it was 1.61. Further, the values for the composite z-score in test [18], in test [19] and in [20] were 1.86, 1.07 and 0.778, respectively. Moreover, the z-score in test [8] is -0.263 (inactive); in test [12], -1.51 (inactive); in [13], -0.0733 (inactive); in test [14], 1.15 (inactive); in [16], 0.484 (inactive).
Take `NCCCCCNC(=O)[C@H]1C[C@H]2C(=O)NCC(=O)N2[C@H]1c1cccc(OCCO)c1`: the composite z-score in test [1] was 0.257; in test [2] it was 0.759; in [3], -0.0337; in test [4], -0.0838; in [5], 0.709; in test [6], 1.17. Further, the composite z-score was 1.43 in [7]; 0.95 in test [9]; 0.165 in test [10]; 1.31 in test [11]; 2.34 in test [15]; -0.0766 in test [17]. In addition, the composite z-score was determined as 1.33 in test [18], 0.6 in [19] and 0.0311 in test [20]. Further, the z-score in test [8] was 1.11 (inactive); in [12], -0.155 (inactive); in test [13], -1.02 (inactive); in test [14], -0.189 (inactive); in [16] it was 0.946 (inactive).
`O=C1O[C@@H](c2ccccc2)[C@@H](c2ccccc2)N2[C@@H](c3ccc(OCCO)cc3)[C@]3(C(=O)Nc4ccc(C#CC5=CCCCC5)cc43)[C@@H](C(=O)O)[C@H]12`: the composite z-score in [1] was 0.44; in test [2], 0.681; in test [3] it was -0.0158; in test [4] it was 0.506; in test [5], 1.48; in [6], 1.59. The composite z-score in test [7] was found to be 1.12; in test [9], 0.492; in [10], 0.0274; in [11], 1.5; in test [15], 1.96; in [17], 0.0919. Besides, the composite z-score is 0.107 in test [18], 0.793 in test [19] and 0.0061 in test [20]. The z-score is 0.82 (inactive) in test [8]; 1.73 (inactive) in test [12]; 1.22 (inactive) in test [13]; -0.188 (inactive) in [14]; 0.112 (inactive) in test [16].
